Assay results taken from PubChem BioAssay (NCATS).
Records with an inconclusive call do not appear. Entries that show only a call come without a potency. Activity calls are given as the source filed them. The call rests on the fitted dose curve; in most records, active means well fitted curve in the direction sought with a large enough effect; inconclusive means small, poorly fitted or top-dose-only effect, or another doubt; inactive means no such curve, though single readings can be large; an effect the other way counts as inactive or inconclusive.

Assays:
[1] = qHTS assay for measurement of the activity of small molecule inhibitors on Zika virus induced Caspase-3 activity in human iPSC derived neural progenitor cells (hNPCs) (AID 1224857); further: nearly all actives have a fitted effect of over 65% in size
How it was run: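 After overnight (16–20 h) culture at 350 cells/well, hNPCs get compound, then ZIKV 2 FFU/cell one hour later. Six hours on, Caspase-Glo 3/7 is added and luminescence measured.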

[2] = qHTS assay for measurement of the activity of small molecule inhibitors on Zika virus induced Caspase-3 activity in human astrocytoma cells (AID 1224859)
How it was run: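 Inhibition of Zika-induced caspase-3/7 activity: SNB-19 cells, 1 h compound pretreatment, ZIKV 2 FFU/cell for 6 h at 37 C, Caspase-Glo luminescence read-out.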

[3] = qHTS of pediatric cancer cell lines to identify multiple opportunities for drug repurposing: Primary screen for TC32 cells (AID 1347089); further: nearly all actives have a fitted effect of over 60% in size; further: potency means the concentration at half of the fitted maximal effect
How it was run: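 Measured quantity: luminescence from CellTiter-Glo, reflecting metabolically active TC32 cells following 48 h of compound. Curves came straight from multi-point titrations, with 8 or 11 points in primary and 11 in confirmatory screening.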

[4] = qHTS of pediatric cancer cell lines to identify multiple opportunities for drug repurposing: Primary screen for DAOY cells (AID 1347090); further: nearly all actives have a fitted effect of over 55% in size; further: potency means the concentration at half of the fitted maximal effect
How it was run: (§1)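 Cell viability, CellTiter-Glo luminescence; 500-1,000 cells/well, 8- or 11-point titration, 48 h compound exposure at 37 degrees C, 5% CO2. Controls: DMSO neutral, bortezomib 2.3 µM final as positive.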

[5] = qHTS of pediatric cancer cell lines to identify multiple opportunities for drug repurposing: Primary screen for SJ-GBM2 cells (AID 1347091); further: potency means the concentration at half of the fitted maximal effect
How it was run: as §1

[6] = qHTS of pediatric cancer cell lines to identify multiple opportunities for drug repurposing: Primary screen for A673 cells (AID 1347092); further: nearly all actives have a fitted effect of over 45% in size; further: potency means the concentration at half of the fitted maximal effect
How it was run: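 Cells are plated, rested 5 h, dosed by pintool, incubated 48 h, then lysed with CellTiter-Glo and read by luminescence. DMSO is the neutral control; bortezomib at 2.3 uM final is the positive control.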

[7] = qHTS of pediatric cancer cell lines to identify multiple opportunities for drug repurposing: Primary screen for SK-N-MC cells (AID 1347093); further: potency means the concentration at half of the fitted maximal effect
How it was run: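 Metabolically active cells were quantified by ATP-dependent luminescence (CellTiter-Glo, 15 min at room temperature) following 48 h treatment. Cells had been plated at 500-1,000 per well and settled for 5 h beforehand.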

[8] = qHTS of pediatric cancer cell lines to identify multiple opportunities for drug repurposing: Primary screen for NB-EBc1 cells (AID 1347095); further: potency means the concentration at half of the fitted maximal effect
How it was run: (§2)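 CRCs from 8- or 11-point titrations (lowest final 0.59 nM NPC, 0.78 nM MIPE). Cell viability: CellTiter-Glo after 48 h incubation, 15 min room-temperature development, luminescence imaging.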

[9] = qHTS of pediatric cancer cell lines to identify multiple opportunities for drug repurposing: Primary screen for U-2 OS cells (AID 1347096); further: nearly all actives have a fitted effect of over 50% in size
How it was run: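 Cells (500-1,000/well) rested 5 h, then received compounds for 48 h; metabolically active cells were measured by CellTiter-Glo luminescence. Final concentrations spanned up to 46 µM (MIPE, 11-point) or 0.59 nM-46 µM (NPC, 8-point) in primary screens, 11-point in follow-ups.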

[10] = qHTS of pediatric cancer cell lines to identify multiple opportunities for drug repurposing: Primary screen for BT-37 cells (AID 1347094); further: potency means the concentration at half of the fitted maximal effect
How it was run: as §2

[11] = P-glycoprotein substrates identified in KB-8-5-11 adenocarcinoma cell line, qHTS therapeutic library screen (AID 1346987); further: series mostly up to about 44 µM; nearly all actives have a fitted effect of over 65% in size
How it was run: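 Human cervical adenocarcinoma KB-8-5-11 cells, selected in colchicine to over-express P-gp and assayed without it, were exposed for 72 h to titrated compounds. An ATP-based luminescent viability signal gave AC50.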

[12] = NS1 protein of Zika virus - qHTS assay to identify small molecule inhibitors in human HEK 293 cells (AID 1347053); further: nearly all actives have a fitted effect of over 55% in size; further: potency means the concentration at half of the fitted maximal effect
How it was run: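 Compound-treated (1 h pre-infection) HEK 293 cells infected with ZIKV MR766, MOI = 0.5; after 24 h at 37 C, NS1 read by TR-FRET; data normalized to uninfected and infected controls.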

| Compound | Potency [1] | outcome [2] | Potency [3] | Potency [4] | Potency [5] | Potency [6] | Potency [7] | Potency [8] | Potency [9] | Potency [10] | Potency [11] | Potency [12] |
| --- | --- | --- | --- | --- | --- | --- | --- | --- | --- | --- | --- | --- |
| CCCCCCCCCCCCCCCCCCN(C)C | inactive | inactive | inactive | inactive | inactive | inactive | inactive | inactive | inactive | – | – | – |
| Cc1ccc(CCn2c3c(c4cc(Cl)ccc42)CN(C)CC3)cn1 | inactive | inactive | inactive | inactive | inactive | – | – | inactive | inactive | inactive | – | – |
| CCN1CCN(C(=O)N[C@@H](C(=O)N[C@@H]2C(=O)N3[C@@H]2SC(C)(C)[C@H]3C(=O)O)c2ccccc2)C(=O)C1=O | inactive | – | inactive | inactive | inactive | inactive | inactive | inactive | inactive | inactive | inactive | inactive |
| CCC(=O)O[C@]1(C(=O)COC)[C@@H](C)C[C@H]2[C@@H]3CCC4=CC(=O)C=C[C@]4(C)C3(F)[C@@H](O)C[C@@]21C (stereo partly drawn) | inactive | – | inactive | inactive | inactive | inactive | inactive | inactive | – | inactive | – | inactive |
| CCOC(=O)C(=O)CCc1ccccc1 | inactive | – | inactive | inactive | inactive | inactive | inactive | inactive | inactive | inactive | – | inactive |
| Cc1cccc(C)c1NC(=O)c1cc(S(N)(=O)=O)c(Cl)cc1O | inactive | – | inactive | – | inactive | inactive | inactive | inactive | inactive | inactive | inactive | inactive |
| CC(CCc1ccc2c(c1)OCO2)NN (stereo not drawn) | inactive | – | inactive | inactive | inactive | inactive | inactive | inactive | inactive | inactive | inactive | inactive |
| CCOC(=O)C(=O)c1csc(NC=O)n1 | inactive | – | inactive | inactive | inactive | inactive | inactive | inactive | inactive | inactive | – | inactive |
| CN1CC[C@H](c2c(O)cc(O)c3c(=O)cc(-c4ccccc4Cl)oc23)[C@H](O)C1 | inactive | – | 592 nM (active) | 531 nM (active) | 106 nM (active) | 106 nM (active) | 266 nM (active) | 133 nM (active) | – | 347 nM (active) | – | 1.58 µM (active) |
| COC(=O)C1=C(C)NC(C)=C(C(=O)OCCc2ccc(N3CCN(C(c4ccccc4)c4ccccc4)CC3)cc2)C1c1cccc([N+](=O)[O-])c1 (stereo not drawn) | inactive | – | inactive | inactive | inactive | inactive | – | inactive | inactive | inactive | – | inactive |
| Nc1c(NC/C=C\COc2cc(CN3CCCCC3)ccn2)c(=O)c1=O | inactive | – | inactive | inactive | inactive | inactive | inactive | inactive | inactive | inactive | inactive | inactive |
| COCCc1ccccn1 | inactive | – | inactive | inactive | inactive | inactive | inactive | inactive | inactive | inactive | – | inactive |
| Cc1ccc(Cl)c(OCC(O)CNC(C)(C)C)c1 (stereo not drawn) | inactive | – | inactive | inactive | inactive | inactive | inactive | inactive | inactive | inactive | – | inactive |
| CC(=O)CC/C=C(\C)CC/C=C(\C)CC/C=C(\C)CCC=C(C)C | inactive | – | – | inactive | inactive | inactive | inactive | inactive | inactive | – | inactive | inactive |
| CSCC[C@H](NC(=O)[C@H](Cc1c[nH]c2ccccc12)NC(=O)CCNC(=O)OC(C)(C)C)C(=O)N[C@@H](CC(=O)O)C(=O)N[C@@H](Cc1ccccc1)C(N)=O | inactive | – | inactive | inactive | inactive | inactive | inactive | inactive | inactive | inactive | – | inactive |
| CC(C)(C)c1ccc(C(=O)CCCCl)cc1 | inactive | – | inactive | inactive | inactive | – | inactive | inactive | inactive | inactive | – | inactive |
| Cc1nc2n(c(=O)c1CCN1CCC(C(=O)c3ccc(F)cc3)CC1)CCS2 | inactive | – | – | inactive | inactive | inactive | inactive | – | – | inactive | – | inactive |
| COc1cc2c(cc1OC)C(=O)CC2 | inactive | – | inactive | inactive | inactive | inactive | – | inactive | – | inactive | – | – |
| Nc1ccc(O)cc1 | inactive | – | inactive | inactive | – | inactive | – | inactive | inactive | inactive | inactive | inactive |
